Screens from PubChem BioAssay.
A selection: hits, their analogues and other compounds. The true share with any hit is near 11%.
BAZ2B block: inhibitors of human BAZ2B bromodomain | AlphaScreen BAZ2B-H3K14Ac peptide displacement | 4.4% of 360,000 active | Q9UIF8 | Potency, µM (doses to about 114 µM), usual class: inhibitors; note: nearly all actives have a fitted effect of over 60% in size
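Multi-concentration screen (max 110 uM) measuring displacement of acetylated histone H3 peptide from BAZ2B by AlphaScreen, using 50 nM protein, 50 nM peptide and 10 ug/mL streptavidin donor plus Ni-chelate acceptor beads.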
VDR inhibitor: vitamin D3 receptor (human) inhibition. Potency, µM, most hits filed as inhibitors. P11473. VDR-SRC2-3 peptide fluorescence polarization, 2 h. 0.93% of 400,000 active
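Two reagent solutions held at 4 deg C in the dark were dispensed, compounds pinned at 23 nl, and the mixture incubated 2 h at room temperature. Read-out: fluorescence polarization of VDR–SRC2-3 peptide binding.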
HP1b binding inh: inhibitors of HP1-beta chromodomain binding to methylated histone tails; AlphaScreen HP1-beta / biotin-H3K9me3 peptide binding; 0.56% of 390,000 active; AID 540317; Potency, µM (series often up to 114 µM), actives largely listed as inhibitors; P83916; note: nearly all actives have a fitted effect of over 70% in size
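AlphaScreen: HP1-beta (50 nM) preformed 30 min with biotin-H3(1-18)K9me3 peptide (50 nM) in PBS pH 7.4, 0.01% Tween-20. Compound added for 30 min at RT, then streptavidin donor/nickel chelate acceptor beads (10 ug/mL) for 30 min.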
PLK1 PBD block: inhibitors of human PLK1 polo-box domain binding; Plk1 PBD binding of FITC phosphopeptide, fluorescence polarization; AID 720504; 2.8% of 360,000 active; Potency, µM, hits mostly inhibitors; P53350; note: series mostly up to about 57 µM; nearly all actives have a fitted effect of over 65% in size
G9a block: inhibitors of human histone lysine methyltransferase G9a. Q96KQ7. G9a H3K9 monomethylation, AlphaScreen, 2 h. Potency, µM (top dose mostly 102 µM), actives largely listed as inhibitors. 8.8% of 350,000 active; note: nearly all actives have a fitted effect of over 75% in size
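Signal arises when biotinylated H3K9 peptide, once monomethylated, bridges streptavidin donor and antibody-captured acceptor beads. Enzyme at 20 nM was preincubated 15 min with test compounds; peptide 500 nM and SAM 20 uM then reacted for 2 h.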
JMJD2A Tudor: JMJD2A Tudor domain (human) inhibition; O75164; AlphaScreen JMJD2A-Tudor / H3K4me3 peptide binding; Potency, µM (doses to about 114 µM), hits mostly inhibitors; 4.4% of 390,000 active; AID 504339; note: nearly all actives have a fitted effect of over 50% in size
Target sequence (O75164 whole entry, looked up, the tested form may be a part): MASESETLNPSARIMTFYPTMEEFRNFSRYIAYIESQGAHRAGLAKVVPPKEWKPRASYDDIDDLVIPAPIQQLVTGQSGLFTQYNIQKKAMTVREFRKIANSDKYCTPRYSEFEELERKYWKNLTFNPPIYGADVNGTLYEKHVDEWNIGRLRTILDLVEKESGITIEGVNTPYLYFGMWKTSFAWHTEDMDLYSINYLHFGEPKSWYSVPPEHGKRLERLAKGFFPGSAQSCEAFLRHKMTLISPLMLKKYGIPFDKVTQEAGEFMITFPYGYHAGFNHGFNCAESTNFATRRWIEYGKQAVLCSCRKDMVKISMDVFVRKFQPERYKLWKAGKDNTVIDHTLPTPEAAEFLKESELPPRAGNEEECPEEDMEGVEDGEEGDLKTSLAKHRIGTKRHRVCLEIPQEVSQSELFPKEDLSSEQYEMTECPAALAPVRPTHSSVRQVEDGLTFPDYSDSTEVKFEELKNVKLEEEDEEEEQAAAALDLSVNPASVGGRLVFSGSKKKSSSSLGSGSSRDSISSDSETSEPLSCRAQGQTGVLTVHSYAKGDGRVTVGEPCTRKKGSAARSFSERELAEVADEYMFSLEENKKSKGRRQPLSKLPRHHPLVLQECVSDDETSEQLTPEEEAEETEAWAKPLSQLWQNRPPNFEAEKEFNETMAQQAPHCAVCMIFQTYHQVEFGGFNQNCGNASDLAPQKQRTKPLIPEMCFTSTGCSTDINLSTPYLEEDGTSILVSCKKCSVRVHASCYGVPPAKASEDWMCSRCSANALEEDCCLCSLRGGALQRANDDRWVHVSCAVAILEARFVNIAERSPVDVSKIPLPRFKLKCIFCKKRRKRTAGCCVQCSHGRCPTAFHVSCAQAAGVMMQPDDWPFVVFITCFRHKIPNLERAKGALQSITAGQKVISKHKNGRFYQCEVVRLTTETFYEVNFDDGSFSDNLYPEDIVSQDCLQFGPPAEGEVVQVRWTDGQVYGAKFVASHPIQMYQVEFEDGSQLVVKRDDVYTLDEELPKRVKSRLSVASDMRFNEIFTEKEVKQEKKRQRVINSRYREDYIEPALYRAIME
Of the large screens only hits and unclear results are named; the others gave an inactive call; ! = repeats disagree. Calls come from the whole dose curve; as a rule, active = well fitted curve in the direction sought with a large enough effect; inconclusive = small, poorly fitted or top-dose-only effect, or another doubt; inactive = no such curve, though single readings can be large; an effect the other way counts as inactive or inconclusive.

O=c1oc2c3c(ccc2c2ccccc12)OCN(Cc1ccccc1Cl)C3	BAZ2B block inconclusive, G9a block 1.26µM (no result: PLK1 PBD block)
CN(C)S(=O)(=O)c1cccc(-c2csc(=Nc3ccccc3)n2CCCN2CCOCC2)c1	BAZ2B block 32µM, HP1b binding inh inconclusive, G9a block 50µM, JMJD2A Tudor 50µM
COc1ccc(/C=N/Nc2snc(SC)c2C#N)cc1OC	BAZ2B block 45µM, JMJD2A Tudor inconclusive
CCCc1[nH][nH]c(=O)c1C(c1cccc(Cl)c1)C(C#N)C#N (stereo not drawn)	BAZ2B block inconclusive, PLK1 PBD block 11µM, G9a block 79µM
C=Cn1cc[n+](CC(=O)c2cc(C(C)(C)C)c(O)c(C(C)(C)C)c2)c1	none (no result: G9a block)
Cc1cccc(NC(=O)C2CCCN(S(=O)(=O)c3cccc4nonc34)C2)c1 (stereo not drawn)	none
CCNc1cc(N2CCN(C3CCCCC3)CC2)c2noc3c2c1C(=O)c1ccccc1-3	BAZ2B block 35.5µM, HP1b binding inh inconclusive, G9a block inconclusive, JMJD2A Tudor 50.1µM (no result: PLK1 PBD block)
Cc1cccc2sc(NC(=O)CSCc3ccccc3)nc12	none
CC1CCCC(C)N1C(=O)c1cc2ncc(CCCl)cn2n1 (stereo not drawn)	G9a block inconclusive
CCOc1ccc2nc(N3C(=O)C(O)=C(C(=O)c4ccco4)C3c3ccco3)sc2c1 (stereo not drawn)	BAZ2B block 50µM, PLK1 PBD block inconclusive, G9a block inconclusive, JMJD2A Tudor 40µM
Cc1n[nH]c(=O)n1-c1cccc(C(F)(F)F)c1	none
CCN(CC)S(=O)(=O)c1cccc(C(=O)N/N=C/c2ccc(O)c(O)c2O)c1	BAZ2B block 40µM, HP1b binding inh inconclusive, PLK1 PBD block 8.4µM, G9a block 1.8µM, JMJD2A Tudor inconclusive
CCN(CC)CCCNCC(=O)Nc1ccc(OC)c(Cl)c1	BAZ2B block 50µM, G9a block 8.9µM (no result: VDR inhibitor, HP1b binding inh, PLK1 PBD block, JMJD2A Tudor)
O=C(NC1CCCC1)c1c[nH]c2ccc(S(=O)(=O)Nc3cccc(C(F)(F)F)c3)cc2c1=O	JMJD2A Tudor inconclusive (no result: BAZ2B block, PLK1 PBD block)
O=c1[nH][nH]c(=O)c2c(NS(=O)(=O)c3ccccc3)cccc12	PLK1 PBD block inconclusive, JMJD2A Tudor 45µM
OC(CNCC1(N2CCCCC2)CCCCC1)COc1ccc(Cl)cc1Cl (stereo not drawn)	HP1b binding inh inconclusive, G9a block 50µM, JMJD2A Tudor 2.8µM
Cc1oc(C)c(C(=O)Nc2ccccc2)c1C	none (no result: BAZ2B block, HP1b binding inh, PLK1 PBD block, G9a block, JMJD2A Tudor)
O=C(NCC(c1ccco1)N1CCCCC1)c1ccc(COc2ccc(Cl)cc2)cc1 (stereo not drawn)	none (no result: BAZ2B block, G9a block)
CN(C1=NS(=O)(=O)c2ccccc21)c1ccc(OC(=O)c2ccccc2F)cc1	none (no result: BAZ2B block, VDR inhibitor, HP1b binding inh, G9a block, JMJD2A Tudor)
NN/C(=C\[N+](=O)[O-])Nc1ccc(Cl)cc1	BAZ2B block inconclusive, PLK1 PBD block 12µM, G9a block 1.3µM, JMJD2A Tudor inconclusive
Cc1cccc(C)c1N1C(=O)[C@@H]2C(c3ccccc3Cl)=NO[C@@H]2C1=O	G9a block 50µM
COc1ccc(C2Nc3ccccc3C(=O)N2Cc2ccccc2)cc1COc1cccc(Cl)c1 (stereo not drawn)	none (no result: BAZ2B block, VDR inhibitor, HP1b binding inh, PLK1 PBD block, G9a block)
Cc1ccc(CNC(=O)CSc2nc(N3CCCCC3)nc(N3CCCCC3)n2)cc1	PLK1 PBD block 27µM
CCN(c1ccccc1)S(=O)(=O)c1cc(C(=O)OC(C)C(=O)Nc2ccc3c(c2)OCCO3)ccc1C (stereo not drawn)	BAZ2B block inconclusive, G9a block 40µM, JMJD2A Tudor inconclusive
CCOC(=O)C1CCN(Cc2ccccc2C(F)(F)F)CC1	BAZ2B block 79µM, HP1b binding inh inconclusive, G9a block 16µM, JMJD2A Tudor 2.8µM
COc1ccccc1-c1cccc(-c2nc(C(=O)N3CCCCC3)cc3c2[C@@H](CCO)N(S(=O)C(C)(C)C)C3)c1 (stereo partly drawn)	none (no result: BAZ2B block, VDR inhibitor, HP1b binding inh, G9a block, JMJD2A Tudor)
O=C(O)CCCNc1n[nH]c(=O)[nH]c1=O	BAZ2B block inconclusive, G9a block 14.1µM
CCCc1nnc2n1N=C(c1ccc(C)cc1)CS2	G9a block 79µM
Clc1ccccc1OCCCn1ccnc1	BAZ2B block 79µM, HP1b binding inh inconclusive, G9a block 25µM, JMJD2A Tudor 18µM
O=C(CCc1ccccc1)c1ccc2c(c1)OCCCO2	none
COc1ccc(-n2nnnc2SCC(=O)N2CCCC2)cc1OC	none
CSc1cccc(Nc2cc(C(=O)NCCCN(C)c3ccccc3)c3ccccc3n2)c1	JMJD2A Tudor inconclusive (no result: PLK1 PBD block)
COc1cc(/C=C/C(=O)Nc2ccc(C)cc2)cc(OC)c1OC	none
COc1cccc(-c2csc(NC(C)=O)n2)c1	PLK1 PBD block inconclusive, G9a block 10µM
Cc1cccc(NC(=O)c2c(N)sc3c2CCC(C)C3)c1 (stereo not drawn)	VDR inhibitor inconclusive, G9a block 12.6µM (no result: PLK1 PBD block)
O=C(COc1ccc(F)cc1)Nc1ccc(OCc2cc(=O)n3ccsc3n2)cc1	none (no result: PLK1 PBD block)
COc1ccc(N2CCN(C(=O)CN(Cc3ccc(Cl)cc3)S(C)(=O)=O)CC2)cc1	BAZ2B block inconclusive, G9a block 79µM, JMJD2A Tudor inconclusive
Clc1cc(Br)ccc1OCCOCCN1CCOCC1	BAZ2B block inconclusive, G9a block inconclusive, JMJD2A Tudor 7.08µM
Cc1c(C(=O)O/N=C(\N)c2ccccn2)cccc1[N+](=O)[O-]	G9a block 31.6µM, JMJD2A Tudor 11.2µM
CCC1CCCCN1c1nc(-c2ccncc2)nc2ccccc12 (stereo not drawn)	none
O=C(c1ccco1)n1nc(-c2ccccc2)nc1NCc1ccco1	VDR inhibitor inconclusive, PLK1 PBD block 30µM, JMJD2A Tudor 79µM
COc1ccccc1C(=O)Nc1cc2c(cc1C(=O)O)OCCCO2	none
Cc1ccc(C(=O)Nc2nnc(Cc3ccccc3)s2)cc1	none
S=C(c1ccc(N2CCOCC2)cc1)N1CCCCC1	none
COc1c(C)cccc1C(=O)NC(=S)Nc1ccc2c(c1)Cc1ccccc1-2	none
CCOc1ccc(CN2CCNC(=O)C2CC(=O)NCc2cc(C)n(C)n2)cc1 (stereo not drawn)	G9a block 40µM
S=c1[nH]nc(Cc2ccccc2)n1-c1ccccc1	G9a block 8.9µM, JMJD2A Tudor 4µM
COC(=O)Nc1ccc(S(=O)(=O)N2CCCCC2C(=O)NCc2ccco2)cc1 (stereo not drawn)	none
COc1cccc(NC(=O)c2ocnc2C)c1	G9a block inconclusive
CCNC(=S)N(CCc1c(C)[nH]c2ccccc12)Cc1cccnc1	BAZ2B block inconclusive, HP1b binding inh inconclusive, PLK1 PBD block inconclusive, G9a block inconclusive, JMJD2A Tudor inconclusive
COc1ccc2c(c1)nc(SCC(=O)c1ccc(Br)s1)n2C	BAZ2B block inconclusive, PLK1 PBD block inconclusive, G9a block 40µM, JMJD2A Tudor 56µM
Cc1cccc(C)c1NC(=O)CC(NCCc1ccccc1)C(=O)O (stereo not drawn)	G9a block inconclusive, JMJD2A Tudor inconclusive
COc1ccccc1NC(=O)CSc1nnc(-c2ccc(NC(C)=O)cc2)n1C	BAZ2B block inconclusive, G9a block inconclusive
COc1ccccc1N1CCN(Cc2ccc(O)c3ncccc23)CC1	BAZ2B block 4.5µM, G9a block inconclusive, JMJD2A Tudor 13µM
Cc1nnc(C)c2c(C)n(Cc3ccc4c(c3)OCO4)c(C)c12	JMJD2A Tudor inconclusive
CSc1ccc(CN2C(=O)C(F)(F)Oc3c(C(C)=O)cccc32)cc1	none (no result: BAZ2B block, VDR inhibitor, HP1b binding inh, G9a block, JMJD2A Tudor)
CCNC(=S)NS(=O)(=O)c1ccc(CC)cc1	G9a block 28µM, JMJD2A Tudor 25µM
O=C(O)/C(=C/c1ccco1)NC(=O)c1ccc(Br)o1	G9a block 45µM
CCc1ccc(NC(=O)C2CCC(CNS(=O)(=O)c3ccc4c(c3)C(C)(C)C(=O)N4C)CC2)cc1 (stereo not drawn)	none (no result: PLK1 PBD block)
